# Test results taken from PubChem BioAssay (NCI).
# This is part of a sample that, as a whole, favours compounds with a hit. Of some 83,000 tested, about 20% had one in any assay.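 Step 1: grow cells in 96-well plates. Step 2: add test compound at a single concentration. Step 3: incubate 48 h. Step 4: record percent growth.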 Activity calls are given as the source filed them. How the source made its calls: active means growth percent below 10; inactive means the rest.
# Test system: SK-MEL-2 melanoma
# Experiment: NCI-60 one-dose screen, 48 h (100 = growth as untreated, 0 = no growth, -100 = all killed)
# Settings: 10 µM unless noted
row,SMILES,growth
1,CN1CCN(Cc2ccc(NC(=O)c3cncc(C#Cc4cnc5ccc(N6CCN(C)CC6)nn45)c3)cc2C(F)(F)F)CC1,56.4% (inactive)
2,O=C(O)c1cn(C2CC2)c2cc(N3CCN(C(=O)CN4C(=O)CSC4=O)CC3)c(F)cc2c1=O,113% (inactive)
3,NC/C(=C/F)COc1ccc2nc(NCc3cccnc3)oc2c1,105% (inactive)
4,C=C(C)[C@@H]1CC[C@]2(C(=O)NCCCCCN(CCC#N)CCC#N)CC[C@]3(C)[C@H](CC[C@@H]4[C@@]5(C)CCC(=O)C(C)(C)[C@@H]5CC[C@]43C)[C@@H]12,106% (inactive)
5,CCCCNNC(=O)c1ccc(-c2cccc(F)c2F)cc1,26.8% (inactive)
6,C#Cc1ccc(C(=O)NCc2ccc(/C=C/C(=O)c3nccn3C)cc2)cc1,87% (inactive)
7,COc1ccc(/C(N)=N/C(N)=N/c2nc3ccccc3s2)cc1,66.7% (inactive)
8,O=C(CN1CCN(c2cc(=O)[nH]c3ccc(F)cc23)CC1)Nc1ccc(Cl)cc1,66.2% (inactive)
9,Cc1ccc(-n2cc(/C=C/C(=O)c3ccc(O)cc3)c(-c3ccc(S(C)(=O)=O)cc3)n2)cc1,101% (inactive)
10,O=S(=O)(NCCCNc1nccc(-c2[nH]c(-c3ccccc3)nc2-c2ccc(Cl)c(O)c2)n1)c1cccc(F)c1,18.5% (inactive)
11,Cc1cc(-c2ccc(Cl)cc2)n(Cc2nnc(SCC(=O)Nc3ccc(S(N)(=O)=O)cc3)n2C2CCCCC2)n1,106% (inactive)
12,Oc1cccc2ccc(-c3nnc(SCc4ccc(O)c5ncccc45)n3-c3ccccc3)nc12,25.5% (inactive)
13,Cc1ccc(-c2nn(-c3ccccc3)cc2/C=C/C(=O)c2ccc(NC(=O)CCCCCCC(=O)NO)cc2)cc1,88.2% (inactive)
14,CC(C)(C)c1ccc(C(=O)Nc2sc3c(c2C(N)=O)CCC(O)C3)cc1 (stereo not drawn),80.3% (inactive)
15,O=C(Nc1ccc2c(ccn2Cc2ccccn2)c1)c1ccnnc1,102% (inactive)
16,CC(C)(C)c1ccc(C(=O)Nc2sc3c(c2C(N)=O)CC/C(=N\O)C3)cc1,-3.77% (active)
17,NC(N)=Nc1ccc(Oc2cccc(Nc3ccc(Cl)cc3)c2)cn1,64.6% (inactive)
18,CCc1cccc(NC(=O)CNc2cc(S(=O)(=O)N(C)C)cc(C)c2C)c1,102% (inactive)
19,COc1ccc(N2C(=O)c3cc(Cl)ccc3NC2SCc2ccccc2)cc1 (stereo not drawn),98.9% (inactive)

row,SMILES,growth
1,O=C(CN1CCN(c2cc(=O)n(-c3ccccc3)c3ccccc23)CC1)Nc1nc(-c2ccc(Cl)cc2)cs1,75.6% (inactive)
2,COc1ccc(C2c3sc4c(C)cccc4c3Oc3nc(CC(=O)Nc4ccccc4)[nH]c(=O)c32)cc1 (stereo not drawn),92.8% (inactive)
3,O=C(/C=C/c1ccc(F)cc1)c1ccc(O)cc1,115% (inactive)
4,Cn1ccnc1C(=O)/C=C/c1ccc(NC(=O)c2c(F)c(F)c(F)c(F)c2F)cc1,112% (inactive)
5,Nc1cc(-c2c[nH]c3ccc(Br)cc23)nc2cc(-c3c[nH]c4ccc(Br)cc34)nn12,-43.7% (active)
6,C#CCC#CCN1CCC[C@H]1C(=O)NCC(=O)OC,99.8% (inactive)
7,COc1cc(/C=C/C(=O)c2ccc(NC(=O)CSc3nnc(-c4ccc(-c5nc6ccc(Cl)cc6[nH]5)cc4)o3)cc2)cc(OC)c1OC,99.2% (inactive)
8,Oc1cccc2ccc(-c3nnc(SCc4ccc(O)c5ncccc45)o3)nc12,8.17% (active)
9,NS(=O)(=O)c1ccc(Nc2nc(SCc3ccccc3)nc3ccccc23)cc1,92.4% (inactive)
10,O=C1[C@@H]2Cc3c([nH]c4ccccc34)[C@H](c3c(Cl)cccc3Cl)N2C(=O)CN1C1CCN(CC2CCCCC2)CC1,105% (inactive)
11,NS(=O)(=O)c1ccc(Nc2nc(N/N=C/c3c[nH]c4ccccc34)nc(Nc3ccccc3)n2)cc1,67.3% (inactive)
12,N#Cc1c(-c2cccs2)cc(-c2cnccn2)nc1SCC(=O)Nc1ccc(Br)cc1,106% (inactive)
13,COc1ccc(Cn2cc3c(c2-c2cc(OC)c(OC)c(OC)c2)CCc2c(CN4CCOCC4)noc2-3)cc1,62.4% (inactive)
14,C=CCn1c(SCC(=O)Nc2ccc(C(=O)/C=C/c3ccc(C)cc3)cc2)nnc1-c1c[nH]c2ccccc12,97.3% (inactive)
15,COc1ccccc1C(=O)Nc1cccc2c1C(=O)C(=O)C=C2,109% (inactive)
16,COc1cc(-c2nn(C(C)(C)C)cc2-c2ccnc(NCCCNS(=O)(=O)c3ccc(Cl)cc3)n2)ccc1Cl,82.5% (inactive)
17,CCc1cccc2c3c(sc12)C(c1ccc(Cl)cc1)C(C#N)=C(/N=C/c1ccc(Cl)cc1)O3 (stereo not drawn),31% (inactive)
18,C=C(C=O)[C@@H]1CC[C@]2(COC(C)=O)CC[C@]3(C)C(CC[C@@H]4[C@@]5(C)CC[C@H](OC(C)=O)C(C)(C)[C@@H]5CC[C@]43C)[C@@H]12 (stereo partly drawn),-28% (active)
19,COc1ccccc1N1CCN(C2=CC(=O)C(C)=C(C)C2=O)CC1,101% (inactive)
